A word on the residual activity: it is the signal under treatment as a percentage of the control signal.

For one compound, residual activity results are on record in ChEMBL document CHEMBL2218924, “A broad activity screen in support of a chemogenomic map for kinase signalling research and drug discovery” (Biochem J, 2013).

Experiment [1] deals with T1, Ephrin type-B receptor 1 (Homo sapiens) (UniProt P54762).
T1 sequence (whole entry): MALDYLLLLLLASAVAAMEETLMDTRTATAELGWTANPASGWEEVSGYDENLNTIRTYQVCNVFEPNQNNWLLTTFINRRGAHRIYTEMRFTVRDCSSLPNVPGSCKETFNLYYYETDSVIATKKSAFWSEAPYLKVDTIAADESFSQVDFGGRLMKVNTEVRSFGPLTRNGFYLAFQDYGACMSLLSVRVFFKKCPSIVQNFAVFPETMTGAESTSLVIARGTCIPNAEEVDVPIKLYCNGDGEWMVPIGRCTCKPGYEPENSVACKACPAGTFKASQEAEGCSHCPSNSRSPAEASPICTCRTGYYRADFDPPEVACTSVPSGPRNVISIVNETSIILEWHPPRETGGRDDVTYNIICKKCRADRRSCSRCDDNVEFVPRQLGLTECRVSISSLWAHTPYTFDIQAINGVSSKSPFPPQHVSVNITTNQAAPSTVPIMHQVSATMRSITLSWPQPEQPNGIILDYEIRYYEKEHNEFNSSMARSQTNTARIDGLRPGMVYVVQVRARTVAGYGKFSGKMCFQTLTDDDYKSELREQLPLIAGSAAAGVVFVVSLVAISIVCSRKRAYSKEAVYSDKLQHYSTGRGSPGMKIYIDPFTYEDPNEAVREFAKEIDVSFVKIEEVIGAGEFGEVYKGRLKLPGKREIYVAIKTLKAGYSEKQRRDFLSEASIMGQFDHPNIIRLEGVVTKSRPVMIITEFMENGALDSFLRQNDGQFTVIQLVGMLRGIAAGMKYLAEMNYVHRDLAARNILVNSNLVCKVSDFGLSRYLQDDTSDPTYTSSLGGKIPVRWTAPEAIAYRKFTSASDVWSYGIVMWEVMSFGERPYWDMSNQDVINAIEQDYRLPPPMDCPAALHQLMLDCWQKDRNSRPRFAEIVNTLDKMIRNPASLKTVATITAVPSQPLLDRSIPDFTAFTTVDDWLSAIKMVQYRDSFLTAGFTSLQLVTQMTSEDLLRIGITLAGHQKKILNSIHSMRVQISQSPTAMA
To be noted: at 10 µM.

For experiment [2], the target named is T2, Ephrin type-B receptor 2 (Homo sapiens) (UniProt P29323).
T2 sequence (whole entry): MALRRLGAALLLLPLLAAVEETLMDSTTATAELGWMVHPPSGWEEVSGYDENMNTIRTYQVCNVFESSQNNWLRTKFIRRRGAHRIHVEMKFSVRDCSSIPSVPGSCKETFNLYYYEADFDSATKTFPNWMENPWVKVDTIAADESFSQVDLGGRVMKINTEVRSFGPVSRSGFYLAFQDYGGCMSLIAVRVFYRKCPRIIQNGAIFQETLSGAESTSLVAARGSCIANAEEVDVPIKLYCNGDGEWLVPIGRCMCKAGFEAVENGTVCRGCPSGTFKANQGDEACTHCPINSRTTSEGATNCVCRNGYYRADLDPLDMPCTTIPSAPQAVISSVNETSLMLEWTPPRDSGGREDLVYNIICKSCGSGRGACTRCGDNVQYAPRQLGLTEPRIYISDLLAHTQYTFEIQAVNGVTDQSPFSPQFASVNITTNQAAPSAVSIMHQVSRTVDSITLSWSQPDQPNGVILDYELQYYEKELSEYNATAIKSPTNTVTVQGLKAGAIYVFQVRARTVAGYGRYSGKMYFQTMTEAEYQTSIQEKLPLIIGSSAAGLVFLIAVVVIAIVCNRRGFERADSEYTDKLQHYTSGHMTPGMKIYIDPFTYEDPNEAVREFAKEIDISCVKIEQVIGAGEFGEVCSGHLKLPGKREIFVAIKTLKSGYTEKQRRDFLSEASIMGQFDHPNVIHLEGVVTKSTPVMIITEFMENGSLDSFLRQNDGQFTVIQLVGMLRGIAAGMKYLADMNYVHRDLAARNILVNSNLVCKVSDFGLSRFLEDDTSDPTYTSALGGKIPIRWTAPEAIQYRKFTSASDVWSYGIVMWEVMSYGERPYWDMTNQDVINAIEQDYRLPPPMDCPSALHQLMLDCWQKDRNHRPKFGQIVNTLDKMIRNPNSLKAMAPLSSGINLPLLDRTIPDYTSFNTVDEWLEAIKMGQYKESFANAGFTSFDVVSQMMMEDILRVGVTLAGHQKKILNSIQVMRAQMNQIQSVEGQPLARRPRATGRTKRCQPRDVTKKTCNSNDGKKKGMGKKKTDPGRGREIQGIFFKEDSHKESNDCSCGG
To be noted: at 1 µM.

Experiment [3] deals with T2, Ephrin type-B receptor 2 (Homo sapiens). The note with it: at 10 µM.
The target of experiment [4] is T3, Ephrin type-B receptor 3 (Homo sapiens) (UniProt P54753).
T3 sequence (whole entry): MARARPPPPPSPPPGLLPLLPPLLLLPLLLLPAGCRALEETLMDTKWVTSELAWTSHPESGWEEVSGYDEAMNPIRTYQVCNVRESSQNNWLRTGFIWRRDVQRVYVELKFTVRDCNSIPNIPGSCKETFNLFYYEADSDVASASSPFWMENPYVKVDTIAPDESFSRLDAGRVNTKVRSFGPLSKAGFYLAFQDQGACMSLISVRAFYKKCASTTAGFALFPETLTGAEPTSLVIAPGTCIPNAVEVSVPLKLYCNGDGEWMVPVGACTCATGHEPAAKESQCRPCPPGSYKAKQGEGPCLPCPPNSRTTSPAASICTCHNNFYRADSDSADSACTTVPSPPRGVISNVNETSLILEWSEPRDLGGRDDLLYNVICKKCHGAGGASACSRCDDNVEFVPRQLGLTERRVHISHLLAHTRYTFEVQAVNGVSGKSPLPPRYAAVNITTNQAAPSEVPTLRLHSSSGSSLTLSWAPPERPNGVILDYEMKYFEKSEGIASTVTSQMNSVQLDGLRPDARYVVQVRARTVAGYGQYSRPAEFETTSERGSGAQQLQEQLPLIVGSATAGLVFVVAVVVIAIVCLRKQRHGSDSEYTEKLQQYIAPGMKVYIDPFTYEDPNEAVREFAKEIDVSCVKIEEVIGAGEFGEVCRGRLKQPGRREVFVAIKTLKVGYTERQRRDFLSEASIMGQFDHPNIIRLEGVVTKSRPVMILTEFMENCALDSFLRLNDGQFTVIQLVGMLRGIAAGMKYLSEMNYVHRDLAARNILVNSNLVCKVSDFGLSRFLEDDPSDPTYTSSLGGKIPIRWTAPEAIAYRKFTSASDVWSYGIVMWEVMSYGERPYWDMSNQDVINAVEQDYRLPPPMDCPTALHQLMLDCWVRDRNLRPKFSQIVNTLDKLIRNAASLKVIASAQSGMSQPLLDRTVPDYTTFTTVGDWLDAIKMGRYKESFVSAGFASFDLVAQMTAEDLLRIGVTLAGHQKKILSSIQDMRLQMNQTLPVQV
The note with it: at 1 µM.

Experiment [5] addresses T3, Ephrin type-B receptor 3 (Homo sapiens). The note with it: at 10 µM.
Experiment [6] concerns the target T4, Ephrin type-B receptor 4 (Homo sapiens) (UniProt P54760).
T4 sequence (whole entry): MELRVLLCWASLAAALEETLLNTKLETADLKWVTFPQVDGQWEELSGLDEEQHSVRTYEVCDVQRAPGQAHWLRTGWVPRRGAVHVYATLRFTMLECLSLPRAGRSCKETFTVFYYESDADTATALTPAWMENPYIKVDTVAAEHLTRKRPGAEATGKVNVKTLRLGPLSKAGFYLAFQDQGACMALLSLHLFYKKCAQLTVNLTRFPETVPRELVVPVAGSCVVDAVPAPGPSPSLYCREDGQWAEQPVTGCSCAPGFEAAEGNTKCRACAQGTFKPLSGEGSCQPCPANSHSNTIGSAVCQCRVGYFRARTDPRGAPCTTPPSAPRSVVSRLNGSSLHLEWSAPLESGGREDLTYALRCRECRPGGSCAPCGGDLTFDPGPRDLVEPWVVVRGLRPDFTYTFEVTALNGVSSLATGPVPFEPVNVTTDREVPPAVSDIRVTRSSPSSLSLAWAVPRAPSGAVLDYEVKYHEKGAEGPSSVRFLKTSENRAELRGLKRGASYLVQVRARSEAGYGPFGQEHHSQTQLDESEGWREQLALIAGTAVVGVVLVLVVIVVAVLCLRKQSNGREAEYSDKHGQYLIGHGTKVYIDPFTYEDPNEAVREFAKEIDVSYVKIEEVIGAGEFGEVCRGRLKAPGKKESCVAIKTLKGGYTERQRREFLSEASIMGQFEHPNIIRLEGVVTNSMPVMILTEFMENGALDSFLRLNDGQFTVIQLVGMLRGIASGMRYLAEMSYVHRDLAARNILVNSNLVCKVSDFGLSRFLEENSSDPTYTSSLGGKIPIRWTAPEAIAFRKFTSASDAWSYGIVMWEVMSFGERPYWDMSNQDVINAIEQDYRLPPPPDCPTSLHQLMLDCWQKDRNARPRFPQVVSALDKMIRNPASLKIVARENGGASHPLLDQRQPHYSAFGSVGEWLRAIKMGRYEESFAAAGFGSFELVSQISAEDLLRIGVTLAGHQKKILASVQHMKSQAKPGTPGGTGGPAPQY
To be noted: at 1 µM.

Experiment [7] has as its target T4, Ephrin type-B receptor 4 (Homo sapiens). The note with it: at 10 µM.
In experiment [8] the target is Receptor tyrosine-protein kinase erbB-4 (Homo sapiens) (UniProt Q15303). The note with it: at 1 µM.
Experiment [9] shares this target. To be noted: at 10 µM.
The target in experiment [10] is Focal adhesion kinase 1 (Homo sapiens) (UniProt Q05397). The note with it: at 1 µM.
Focal adhesion kinase 1 (Homo sapiens), sequence (Q05397 2-1052 limits assumed): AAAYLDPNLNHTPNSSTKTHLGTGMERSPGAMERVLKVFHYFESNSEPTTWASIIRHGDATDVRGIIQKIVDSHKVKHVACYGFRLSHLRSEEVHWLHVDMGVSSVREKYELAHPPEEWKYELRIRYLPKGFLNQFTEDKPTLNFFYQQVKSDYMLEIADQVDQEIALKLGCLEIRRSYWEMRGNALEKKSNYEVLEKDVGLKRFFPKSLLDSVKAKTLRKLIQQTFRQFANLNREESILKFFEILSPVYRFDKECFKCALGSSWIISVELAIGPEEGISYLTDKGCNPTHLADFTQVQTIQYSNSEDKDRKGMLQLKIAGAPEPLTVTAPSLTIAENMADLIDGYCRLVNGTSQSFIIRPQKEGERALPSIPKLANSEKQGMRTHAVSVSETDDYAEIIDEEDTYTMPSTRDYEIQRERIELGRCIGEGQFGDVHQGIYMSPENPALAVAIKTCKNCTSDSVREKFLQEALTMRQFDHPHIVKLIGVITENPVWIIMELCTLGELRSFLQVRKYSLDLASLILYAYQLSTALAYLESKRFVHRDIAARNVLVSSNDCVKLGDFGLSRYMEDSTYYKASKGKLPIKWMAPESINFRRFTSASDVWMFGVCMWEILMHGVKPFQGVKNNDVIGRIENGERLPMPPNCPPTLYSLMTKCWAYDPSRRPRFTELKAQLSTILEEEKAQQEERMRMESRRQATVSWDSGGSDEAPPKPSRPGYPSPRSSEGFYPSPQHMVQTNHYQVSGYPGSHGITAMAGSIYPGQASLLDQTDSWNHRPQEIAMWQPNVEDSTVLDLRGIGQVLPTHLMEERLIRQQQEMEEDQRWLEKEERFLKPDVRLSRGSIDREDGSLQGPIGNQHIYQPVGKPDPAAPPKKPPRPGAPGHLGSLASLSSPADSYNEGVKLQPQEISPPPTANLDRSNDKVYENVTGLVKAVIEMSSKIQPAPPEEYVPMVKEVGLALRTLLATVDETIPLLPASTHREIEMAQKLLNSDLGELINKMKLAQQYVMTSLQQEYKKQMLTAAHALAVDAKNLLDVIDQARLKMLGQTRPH

Receptor tyrosine-protein kinase erbB-4 (Homo sapiens), sequence (Q15303 whole entry): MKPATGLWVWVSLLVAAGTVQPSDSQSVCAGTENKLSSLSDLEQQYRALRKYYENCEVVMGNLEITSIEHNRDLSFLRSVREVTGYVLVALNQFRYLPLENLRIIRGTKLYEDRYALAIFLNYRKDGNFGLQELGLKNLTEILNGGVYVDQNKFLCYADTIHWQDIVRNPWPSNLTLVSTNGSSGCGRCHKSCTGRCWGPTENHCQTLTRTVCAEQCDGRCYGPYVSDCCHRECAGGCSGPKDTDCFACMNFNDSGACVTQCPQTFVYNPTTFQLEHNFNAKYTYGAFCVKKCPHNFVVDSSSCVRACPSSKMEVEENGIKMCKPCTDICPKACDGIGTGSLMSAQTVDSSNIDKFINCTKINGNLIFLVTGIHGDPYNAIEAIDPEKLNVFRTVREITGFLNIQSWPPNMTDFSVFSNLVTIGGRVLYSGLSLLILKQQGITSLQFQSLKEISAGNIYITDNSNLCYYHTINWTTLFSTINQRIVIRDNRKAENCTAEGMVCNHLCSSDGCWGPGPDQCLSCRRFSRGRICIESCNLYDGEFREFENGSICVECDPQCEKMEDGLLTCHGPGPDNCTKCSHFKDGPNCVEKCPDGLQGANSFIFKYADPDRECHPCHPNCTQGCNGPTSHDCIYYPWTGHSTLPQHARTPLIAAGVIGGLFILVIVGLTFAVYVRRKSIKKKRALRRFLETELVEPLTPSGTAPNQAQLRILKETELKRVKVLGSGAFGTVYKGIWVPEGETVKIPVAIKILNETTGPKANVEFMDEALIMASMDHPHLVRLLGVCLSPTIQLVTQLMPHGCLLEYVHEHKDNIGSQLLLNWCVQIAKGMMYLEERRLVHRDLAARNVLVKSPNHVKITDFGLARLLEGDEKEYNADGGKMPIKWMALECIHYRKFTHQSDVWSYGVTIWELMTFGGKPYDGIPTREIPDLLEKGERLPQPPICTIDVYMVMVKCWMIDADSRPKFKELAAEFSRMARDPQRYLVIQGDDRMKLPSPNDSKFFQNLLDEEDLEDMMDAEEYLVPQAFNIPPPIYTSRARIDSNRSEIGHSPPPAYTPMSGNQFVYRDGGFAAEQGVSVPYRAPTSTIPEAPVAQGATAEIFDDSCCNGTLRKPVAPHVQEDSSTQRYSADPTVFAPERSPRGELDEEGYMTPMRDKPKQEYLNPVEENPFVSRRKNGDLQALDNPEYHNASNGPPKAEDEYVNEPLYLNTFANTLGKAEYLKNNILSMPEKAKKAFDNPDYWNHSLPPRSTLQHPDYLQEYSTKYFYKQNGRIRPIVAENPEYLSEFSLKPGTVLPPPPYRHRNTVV

On to `COc1cc2ncnc(Nc3ccc(Oc4ccccc4)cc3)c2cc1OC`, for which the residual activity in experiment [1] was 107%; in [2], 115%; in [3] it was 109%; in [4], 120% (inactive); in [5] it was 93%; in experiment [6], 106%. For the same compound, the residual activity in [7] is 138%; in experiment [8], -3%; in experiment [9] it was -5%; in [10], 72%.
